From PubChem BioAssay (NCATS) come the findings set out here.

Inconclusive results are not listed. Values without a mark were called inactive. Activity calls are given as the source filed them. Calls follow the shape of the full dose curve.
Potency is read from the fitted curve at half-maximal effect.

Chain of Cytochrome P450 1A2 (Homo sapiens) (P05177 whole entry, looked up): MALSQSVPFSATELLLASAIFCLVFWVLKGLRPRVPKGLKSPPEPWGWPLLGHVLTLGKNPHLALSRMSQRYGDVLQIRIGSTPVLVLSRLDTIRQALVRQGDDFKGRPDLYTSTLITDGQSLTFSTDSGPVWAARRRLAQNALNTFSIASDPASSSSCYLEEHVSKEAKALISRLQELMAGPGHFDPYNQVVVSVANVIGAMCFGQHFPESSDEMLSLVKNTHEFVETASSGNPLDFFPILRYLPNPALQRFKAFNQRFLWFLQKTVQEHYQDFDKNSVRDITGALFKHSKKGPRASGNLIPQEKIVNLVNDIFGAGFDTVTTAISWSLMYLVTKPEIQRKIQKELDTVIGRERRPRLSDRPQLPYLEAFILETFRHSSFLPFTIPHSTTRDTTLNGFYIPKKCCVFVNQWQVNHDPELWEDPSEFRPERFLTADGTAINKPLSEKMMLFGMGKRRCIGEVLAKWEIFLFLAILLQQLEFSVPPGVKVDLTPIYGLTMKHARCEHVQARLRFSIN

This experiment has as its target Cytochrome P450 1A2 (Homo sapiens) (UniProt P05177). Put plainly: p450-cyp1a2 (AID 410).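 As to activity change, negative = inhibition: -100% = full effect of reference inhibitor.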 To be noted: recombinant CYP1A2, luciferin-ME demethylation, luminescence; series mostly up to 57 µM; activity change, negative = inhibition: at the top concentration. As to the method: The P450 gene superfamily is involved in metabolism and the clearance of xenobiotics. This assay used human CYP1A2 to measure the demethylation of luciferin 6' methyl ether (Luciferin-ME; Promega-Glo) to luciferin. The luciferin is then measured by luminescence after the addition of a luciferase detection regeant. Luciferin-ME concentration in the assay was equal to its Km for CYP1A2.
NCGC Assay Protocol Summary:
Two uL of enzyme and substrate mix (final concentrations: 20nM CYP1A2, 100uM Luciferin-ME, 100mM KPO4) were dispensed into a white, solid bottom 1536-well microtiter plate. 23nL of compound was transferred by a pin tool. The plate was incubated at room temperature for 10 min. Two uL of an NADPH regeneration solution (Promega supplied reagent) was dispensed and the reaction was allowed to continue for 60 min at room temperature. Then the reaction was stopped by reconstituted detection reagent. After another 20 min of incubation the plate was read on the ViewLux (Perkin Elmer) at 60 sec exposure and 2x2 binning. This protocol was carried out with Promega-Glo reagents and further information can be found at http://www.promega.com/tbs/tb325/tb325.pdf. Data were normalized to the to AC100 inhibition (57 uM furafylline).
For `COCC(=O)N1CCC2(CCN(Cc3ccncc3)CC2)CC1`, the Potency was 10 µM (active). As to `COc1cccc(Cn2c(=O)c(-c3ccc(F)cc3)nc3cnc(N4CCNCC4)nc32)c1`, the Potency is 25.1 µM (active).

With `CN(Cc1ccco1)c1ccnc(-c2cccnc2)n1`, the Potency was 0.794 µM (active). On the same count and under the same terms, the figure for `O=C(c1cccc(F)c1)N1CCC2(CCCN(C(c3ccccc3)c3ccccc3)C2)CC1` is 6.31 µM (active). Still for that read-out and setting: for `COc1ccccc1-c1cncnc1N(C)Cc1ccco1` the value was 15.8 µM (active); for `c1cncc(-c2nc(NCc3cccs3)c3ccccc3n2)c1`, 0.316 µM (active); for `COc1cccc(-c2nc(N(C)Cc3ccco3)c3ccccc3n2)c1`, 0.316 µM (active). Consider `COCC(=O)N1CCC2(CCCN(c3ccncc3)C2)CC1`, for which the “activity change, negative = inhibition” value was -16.3%.

`COc1ccc(-c2nc3cnc(Nc4cccc(OC)c4)nc3n(Cc3cccs3)c2=O)cc1`: the “activity change, negative = inhibition” value was -12.7%.

`O=C(c1csnn1)N1CCC2(CC1)CN(c1cccc(-c3ccccc3)c1)C2`: the Potency was 12.6 µM (active). Still for that read-out and setting: the figure for `O=C(c1ccncc1)N1CCC2(CC1)CCN(c1ncccn1)CC2` is 20 µM (active); for `N#Cc1cccc(NC(=O)N2CC3(CCN(C(=O)c4cc(C(F)(F)F)cc(C(F)(F)F)c4)CC3)C2)c1` it is 12.6 µM (active). In the case of `CN1CCN(c2ncc3nc(-c4cc(F)cc(F)c4)c(=O)n(CCC#N)c3n2)CC1`, the Potency was 15.8 µM (active). Consider `CN1CCCC2(CCN(C(=O)c3cccc(F)c3)CC2)C1`, for which the Potency is 31.6 µM (active).

`Cc1noc(C)c1C(=O)N1CCC2(CCN(Cc3ccccc3)CC2)CC1`: the “activity change, negative = inhibition” value is -5.8%. `COc1ccc2[nH]cc(CCNc3nc(-c4ccc(C(=O)N(C)C)cc4)nc4ccccc34)c2c1`: the Potency was 15.8 µM (active). In the case of `COc1cccc(-c2ccc3ncnc(NCCNC(C)=O)c3c2)c1`, the Potency was 3.16 µM (active).

Consider `COc1ccccc1-c1ccc2ncnc(NCc3cnc(C)cn3)c2c1`, for which the Potency was 6.31 µM (active).

On to `CS(=O)(=O)N1CCC[C@@]2(CCN(C(=O)Nc3cccc(C#N)c3)C2)C1`, for which the “activity change, negative = inhibition” value was -14.8%. For the compound `O=c1c(-c2cccc(Cl)c2)nc2cncnc2n1Cc1ccccc1`, the Potency was 1 µM (active). With `Clc1ccccc1-c1cc(NCCN2CCOCC2)ncn1`, the Potency was 31.6 µM (active). Turning to `CN(C)Cc1ccccc1-c1nc(NC2CC2)c2ccccc2n1`, the Potency is 5.01 µM (active). Take `O=C(c1csnn1)N1CCC2(CCCN(Cc3ccccc3)C2)CC1`: the “activity change, negative = inhibition” value was -7.4%. For `c1ncc(-c2ccc3c(c2)OCO3)c(NCCc2cnc[nH]2)n1`, the Potency is 0.398 µM (active). `Cn1c(=O)c(CCc2ccccc2)nc2cnc(Nc3ccccc3)nc21`: the Potency was 1.26 µM (active).

In the case of `CN(C)Cc1ccccc1-c1ccc2ncnc(N3CCOCC3)c2c1`, the Potency was 15.8 µM (active). In the case of `O=c1cnc2cnc(Nc3ccccc3)nc2n1CCc1ccccc1`, the Potency was 3.16 µM (active). For the compound `COc1ccccc1CNc1ncnc2ccc(-c3ccccc3OC)cc12`, the Potency was 1 µM (active).

In the case of `N#CCCn1c(=O)c(-c2ccc(Cl)cc2)nc2cnc(Oc3cccc(Cl)c3)nc21`, the “activity change, negative = inhibition” value is -14.7%.

As for `COc1ncc2nc(-c3cccs3)c(=O)n(Cc3ccc(F)cc3)c2n1`, the Potency is 3.16 µM (active). As to `CN1CCN(c2ncc3nc(-c4cccc(C#N)c4)c(=O)n(C)c3n2)CC1`, the Potency was 12.6 µM (active). Regarding `c1ccc(CNc2nc(-c3ccoc3)nc3ccccc23)cc1`, the Potency is 0.631 µM (active). Consider `N[C@H](C(=O)O)c1ccc(O)c(C(=O)O)c1`, for which the “activity change, negative = inhibition” value is 6.8%. Consider `COC(=O)N1CCC2(CCN(C(=O)Nc3cccc(F)c3)CC2)CC1`, for which the Potency was 12.6 µM (active).

In the case of `Cc1cccc(CNc2cc(-c3cccc(C#N)c3)ncn2)c1`, the Potency was 0.158 µM (active).

As for `COc1ccccc1CN1CCCC2(CCN(C(C)=O)CC2)C1`, the Potency is 25.1 µM (active). On to `O=c1cnc2cnc(Nc3ccccc3)nc2n1C[C@H]1CCCO1`, for which the Potency was 0.794 µM (active).

In the case of `CC(C)NC(=O)N1CC[C@@]2(CCCN(S(=O)(=O)c3ccccc3)C2)C1`, the “activity change, negative = inhibition” value is -2.4%. Turning to `COc1ccc(-c2nc3cnc(N4CCN(C)CC4)nc3n(CCC#N)c2=O)cc1`, the “activity change, negative = inhibition” value is -15.1%. As to `COc1ccccc1CNc1ncnc2ccc(-c3c(C)noc3C)cc12`, the Potency was 7.94 µM (active).
